Bioassay records (PubChem)
Many of the other results were omitted from the sample, so hits are more common in it than they were.
VCAM1 TNFa pot = TNF alpha stimulated VCAM1 expression potentiation | HUVEC TNFa-stimulated VCAM-1 immunofluorescence, high-content imaging; scaled per plate to unstimulated/TNFa-only wells | activation, % at 2 µM | hit rate 0.19% among 93,000 | AID 808;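 active = activation above the screen mean plus 3 SD, with well images confirming the hit on visual review, cut at about 28% in these data, passing the limit was not always enough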;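 note: signal is the number of cytoplasmic VCAM-1 stained grains per positive cell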
VCAM1 pot confirm = enhancers of VCAM1 induction in HUVEC – imaging, triplicate retest, confirmation. activation, % at 2 µM. shares compounds with VCAM1 TNFa pot. AID 1034. HUVEC TNFa-stimulated VCAM-1 immunofluorescence imaging. 230 tested, under 10 active;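 active = activation above 30% in triplicate retests at 2 µM, then confirmed by visual review of the well images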;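 note: scaled per plate between unstimulated and TNFa-stimulated DMSO control wells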
An asterisk follows results filed as active; ? = inconclusive.

SMILES	VCAM1 TNFa pot	others
O=C(NCCN1CCN(c2ccccc2F)CC1)C1CCCN(S(=O)(=O)c2cnc[nH]2)C1 (centres undefined)	5
CCOC(=O)C1=C(c2cccc(F)c2)NC(=S)NC1C (centres undefined)	-6
CCOC(=O)Cn1nc(C)n(-c2ccc(C(C)C)cc2)c1=O	4
Cc1ccc(-c2nnc(SCC(=O)CC(=O)Nc3ccccc3)n2C)cc1	5
CCOC(=O)c1cc(C)n(CCc2ccccc2)c1C	-9
Cc1ccc(-n2nnc3c(SCC(=O)N4CCN(c5ccccc5)CC4)ncnc32)cc1	-92
CC1(C)Cc2c(cnn2-c2ccccc2)C(=O)/C1=N\NC(=O)c1ccccc1	34*	VCAM1 pot confirm=-18
CN(C)C(CNc1nnnn1-c1ccccc1)c1ccco1 (centres undefined)	?	VCAM1 pot confirm=-6
Cc1ccc(-n2c(N)c(C(=O)NCc3cccnc3)sc2=S)cc1	-6
O=C(O)C1CCN(S(=O)(=O)/C=C/c2ccccc2)CC1	-8
Cc1nc(CS(=O)(=O)c2ccccc2)cc(N2CCOCC2)n1	-3
COc1ccccc1CC(=O)N1CCCc2ccccc21	-19
CCCC1(C(=O)OCC)NC(c2ccc(OC)cc2OC)C2C(=O)N(c3ccc4c(c3)OCCO4)C(=O)C21 (centres undefined)	-7
COC(=O)c1ccc(COc2ccc(-c3nn[nH]n3)cc2)cc1	-10
N#Cc1ccc(-n2c(-c3ccccc3)nnc2-c2ccccc2)cc1C#N	52*	VCAM1 pot confirm=-11
Cc1cc(NCCN(C)C)n2nc(-c3cccs3)cc2n1	41*	VCAM1 pot confirm=-10
COc1cc(C2CC(=O)C=C(O)C2)cc(OC)c1OC (centres undefined)	16
CCOC(=O)C1C(=O)NC(N2CCCCC2)=NC1c1ccco1 (centres undefined)	-97
COC(=O)C1=C(O)C(C(=O)OC)C(c2ccc(C)cc2)C(C#N)(C#N)C1c1ccc(C)cc1 (centres undefined)	-8
Cc1cc(C(=O)OCC(=O)NC2CCCCC2)c(C)o1	-16
Cn1c(Cn2nnc3ccccc32)nnc1SCC(=O)c1ccc(F)cc1	-6
Cn1cnnc1SCC(=O)Nc1ccccc1C(=O)NC1CC1	36*	VCAM1 pot confirm=-13
CCN(CC)CC(C(=O)N(CC)CC)P(=O)(c1ccccc1)c1ccccc1 (centres undefined)	-6
CC1(CC(=O)O)C(=O)N=C2C=CC=CN21 (centres undefined)	8
CCOc1ccc(Oc2ccc(-c3nnc(-c4ccccc4)o3)cc2[N+](=O)[O-])cc1	-3
SMILES	VCAM1 TNFa pot	others
NS(=O)(=O)c1ccc(CCNC(=O)C2CCCCC2)cc1	33*	VCAM1 pot confirm=-13
CCNc1nc(NC(C)C)nc(Oc2ccc(OCCOc3ccc(C)cc3)nn2)n1	38*	VCAM1 pot confirm=2
Cc1ccccc1OC(=O)n1c(=S)oc2cc(Cl)ccc21	-7
Cc1nc2ncnn2c(N2CCN(C(=O)Cc3cccs3)CC2)c1C	-1
O=C(CN1CCN(CC(=O)Nc2ccccc2Cl)CC1)Nc1ccc2c(c1)OCCO2	-8
CCOC(=O)c1[nH]c2ccc(OC)cc2c1C	-4
CCOC(=O)Cc1nnc(NC(=O)COc2ccc(OC)cc2)s1	-1
Cc1cccc(OCC(=O)Nc2cc(C)ccc2O)c1	-58
CCN(CC)C(=O)CSc1nc(-c2cccs2)cc(-c2cccs2)c1C#N	50*	VCAM1 pot confirm=-20
CCCCCCc1cc2cc(C(=O)NCc3ccccc3)c(=N)oc2cc1O	51*	VCAM1 pot confirm=-6
O=C(CC12CC3CC(CC(C3)C1)C2)NCC(=O)N1CCc2ccccc2C1	1
O=C(CN1CCC(c2nc3ccccc3[nH]2)CC1)NCc1ccc2c(c1)OCO2	1
N#Cc1ccccc1Sc1ccccc1C(=O)Nc1ccccc1	1
CCc1noc(C)c1C(=O)Nc1sc(C(=O)N(C)C)c(C)c1C(=O)OC	-2
C/C=C/c1ccc(OCCn2cncn2)c(OC)c1	-10
